Screening data from PubChem.
A selection: hits, their analogues and other compounds. The true share with any hit is near 21%.
IL-1B inflam inh = qHTS for Inhibitors of Inflammasome Signaling: IL-1-beta AlphaLISA Primary Screen. THP-1 LPS/ATP IL-1B secretion, AlphaLISA, 16 h; active compounds read low. AID 743279, 2014. actives 4.7% (n = 360,000). activity change, % at 57.5 µM; in the data active means activity change below about -50%; inconclusive means mostly about -30% to -49%; further: on the % scale 0 is the no-effect control and ±100 the full control effect
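THP-1 cells pretreated 1 hr with compounds (up to 57.5 uM final), then stimulated with LPS (250 ng/mL final) plus ATP (1.25 mM final); secreted IL-1B measured by AlphaLISA after 16 hr, decreased signal indicating inhibition.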
TDP1 cell noCPT = qHTS for Inhibitors of human tyrosyl-DNA phosphodiesterase 1 (TDP1): qHTS in cells in absence of CPT; actives 15% (n = 420,000); DT40 Tdp1-/- hTDP1 cells, no CPT, ATP luminescence, 48 h; AID 686978, 2013; Potency, µM (series often up to 46.2 µM), for the others: at the top dose activity change, negative = growth inhibition, hits mostly inhibitors; further: potency means the concentration at half of the fitted maximal effect; on the % scale 0 is the no-effect control and ±100 the full control effect; nearly all actives have a fitted effect of over 55% in size
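Growth of hTDP1-complemented DT40 Tdp1-knockout cells is measured by ATP luminescence after at least 48 hr compound exposure at 37 °C, with DMSO substituting for the 20 nM CPT used in the parallel screen.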
D3 antag = qHTS of D3 Dopamine Receptor Antagonist: qHTS. D(3) dopamine receptor (Homo sapiens), P35462. D3R cells, DiscoveRx beta-arrestin luminescence, antagonist mode; active compounds read low. actives 2.5% (n = 360,000). max response, negative = inhibition, %; in the data active means max response below about -50%; inconclusive means no clear call, values can overlap the other calls; further: on the % scale 0 is the no-effect control and ±100 the full control effect
Target sequence (P35462 whole entry, looked up): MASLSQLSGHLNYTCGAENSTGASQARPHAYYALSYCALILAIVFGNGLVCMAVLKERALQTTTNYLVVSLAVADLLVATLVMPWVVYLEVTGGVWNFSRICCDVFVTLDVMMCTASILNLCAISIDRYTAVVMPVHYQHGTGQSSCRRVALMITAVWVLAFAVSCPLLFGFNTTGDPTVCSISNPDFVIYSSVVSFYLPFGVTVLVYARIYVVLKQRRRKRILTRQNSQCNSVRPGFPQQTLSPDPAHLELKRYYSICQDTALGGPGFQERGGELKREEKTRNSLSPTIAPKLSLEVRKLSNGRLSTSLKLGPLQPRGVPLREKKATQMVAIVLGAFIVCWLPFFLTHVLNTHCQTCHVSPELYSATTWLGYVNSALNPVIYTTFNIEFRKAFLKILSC
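Cells expressing the human receptor were seeded at 1500 cells/well, incubated overnight at 37 degrees C in 5% CO2, then exposed to library compounds with dopamine controls for 90 minutes at 37 degrees C before luminescent detection.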
DRD3 agonist = qHTS of D3 Dopamine Receptor Agonist: qHTS. D3R DiscoveRx beta-arrestin cells, luminescence, 90 min. actives 0.58% (n = 410,000). D(3) dopamine receptor (Homo sapiens), P35462. max activation, %; in the data active means max activation above about 30%; further: 0% is about no effect
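Agonist-mode cell screen: cells plated at 1500/well and incubated overnight at 37 °C, then exposed to library compounds for 90 min at 37 °C. Detection reagent was added for 30–60 min at room temperature, and luminescence was read.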
ClpP mod = qHTS Assay for Activators of ClpP; Potency, µM (top dose mostly 57.5 µM), inactives show at the highest dose activity change, negative = active; AID 651965, 2013; purified B. subtilis ClpP, FRET peptide cleavage, 20 min; actives 1.9% (n = 340,000); active means well fitted falling curve with a large enough effect; inconclusive means small, poorly fitted or top-dose-only effect; inactive means no such curve, though single readings can be large or run the other way; further: potency means the concentration at half of the fitted maximal effect; the source files actives as falling curves though it sought activators and does not explain the sign; nearly all actives have a fitted effect of over 65% in size
Target sequence (P80244 whole entry, looked up): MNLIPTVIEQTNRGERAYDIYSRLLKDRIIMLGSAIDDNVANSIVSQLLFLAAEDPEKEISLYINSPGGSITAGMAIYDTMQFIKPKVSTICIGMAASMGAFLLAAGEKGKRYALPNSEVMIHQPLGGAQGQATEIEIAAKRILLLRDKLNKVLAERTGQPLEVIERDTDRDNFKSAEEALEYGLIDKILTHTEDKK
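FRET quenching reversal measured ClpP activation: 10 microg/mL B. subtilis ClpP at pH 8 with the FRET-FV decapeptide, read at 430 nm after 320 nm excitation. The 20-min minus 0-min signal was scaled between DMSO/no-enzyme wells and ADEP (5.8 microM final).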
DT40 TDP1 CPT = qHTS for Inhibitors of human tyrosyl-DNA phosphodiesterase 1 (TDP1): qHTS in cells in presence of CPT | chicken DT40 Tdp1-/-;hTDP1 cells + 20 nM CPT, ATP luminescence, 48 h | Potency, µM (doses to about 46.2 µM), for the others: at the top dose activity change, negative = growth inhibition, most hits filed as inhibitors | actives 12% (n = 420,000); further: potency means the concentration at half of the fitted maximal effect; on the % scale 0 is the no-effect control and ±100 the full control effect; nearly all actives have a fitted effect of over 55% in size
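Cell growth measured by CellTiter-Glo luminescence after a minimum 48 h, 37 C compound exposure with 20 nM CPT in Tdp1-knockout DT40 cells stably expressing hTDP1, seeded 400/well; qHTS titration format.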
* marks the source's active call; other numbers are inactive results; ? = inconclusive; / = not tested or not shown; ! = not confirmed by another sample; [ ] = dose if it differs, or a comment. Unless noted, the call rests on the fitted dose curve; in most records, active means well fitted inhibition curve with a large enough effect; inconclusive means small, poorly fitted or top-dose-only effect; inactive means flat fitted curve, though single readings scatter.

SMILES	IL-1B inflam inh	TDP1 cell noCPT	D3 antag	DRD3 agonist	ClpP mod	DT40 TDP1 CPT
COc1ccccc1C(=O)N1[C@@H](C(C)C)COc2cc(Br)ccc2S1(=O)=O	18	16µM*	3	11	0%	?
CC[N+](CC)(CC)CC(=O)Nc1c(C)cccc1C	4	14%	2	-6	-3%	18µM*!
COc1ncc(C2=CC(=O)CC(C)(C)C2)cn1	-13	4%	0	-28	2%	-7%
CC(O)(c1ccccc1)c1nc(-c2ccncc2)cs1 (stereo unspecified)	-1	?	?	0	-15%	4.1µM*
COCCCNC(=O)/C(C#N)=C/c1c(N2CCN(C)CC2)nc2ccccn2c1=O	4	-29%	36	1	4%	3%
Cc1ccc(-c2ccc(/C=N/N=C3/NC(=O)C(CC(=O)O)S3)o2)c([N+](=O)[O-])c1 (stereo unspecified)	4	1%	-79*	-3	-1%	2%
COc1ccc(S(=O)(=O)Nc2nc3ccccc3nc2Nc2cccc(C(=O)O)c2)cc1	6	-18%	0	2	-29%	-1%
Cc1ccc(C)c(C(=O)N(Cc2nc(-c3ccc(Cl)cc3)no2)C(C)C)c1	-8	18µM*	21	13	2%	?
COc1ccc(NC(=O)CN(C)C(=O)/C=C/c2cn(-c3ccccc3)nc2-c2ccc(F)cc2)cc1	-21	23µM*	-4	-23	-16%	?
CCOc1ccc(N2CC(c3nc(-c4cc(OC)c(OC)c(OC)c4)no3)CC2=O)cc1 (stereo unspecified)	/	26µM*	/	2	0%	?
COc1cc(OC)cc(C(=O)Nc2ccccc2S(=O)(=O)N2CCCC2OC(C)=O)c1 (stereo unspecified)	80	?	0	11	/	?
Cc1ccc(C)n1N1C(=O)/C(=C\c2ccc(Cl)cc2)SC1=S	-91*	?	-20	-6	-1%	?
c1cc(CCCc2ccncc2)ccn1	18	-8%	-7	0	2%	-5%
CCCCN(Cc1cc2cc(OC)ccc2[nH]c1=O)S(=O)(=O)c1ccc(C)cc1	-20	7.3µM*	47	0	4%	10µM*
CSc1ncccc1C(=O)NCCN1Cc2ccccc2OC(c2ccccc2F)C1 (stereo unspecified)	/	?	/	/	/	12%[9.04 µM]
Cc1cccc(N2CCN(S(=O)(=O)c3ccc4c(c3)CCCN4C(=O)C3CCC3)CC2)c1C	15	16µM*	-10	2	-1%	?
O=C(Cn1cnc2ccccc2c1=O)Nc1cccc(-c2nnc3n2CCCCC3)c1	-18	-17%	-51*	-1	-3%	-4%
CN(C)C(=S)NC(=O)C12CC3(C)CC(C)(CC(C)(C3)C1)C2	22	1.3µM*	-6	-12	/	-12%
O=C(NCCc1ccccc1)c1cc(-c2ccc(Cl)c(Cl)c2)on1	/	9%	/	3	0%	10%
Clc1ccc(C2=Nn3c(nnc3-c3n[nH]c4c3CCC4)SC2)cc1	-5	2.9µM*	-19	-6	-2%	4.1µM*
CCOc1ccc(NC(=O)CN2C(=O)CC(C)Sc3ccccc32)cc1 (stereo unspecified)	/	/	/	6	2%	/
Cc1cc(NC(=O)CSc2nnc(-c3ccccc3Cl)o2)no1	21	-9%	15	19	/	-12%
c1ccc(C(c2ccccc2)N2CCN(Cc3nnnn3C3CCCC3)CC2)cc1	-14	16µM*	-17	-10	5%	?
CN(C(=O)CSC1=NCCS1)c1ccccc1	0	-5%	7	-1	39%	0%
COc1ccc(-c2oc3ncn4nc(-c5ccccc5C)nc4c3c2-c2ccc(OC)cc2)cc1	/	-6%	/	-3	-15%	-15%
SMILES	IL-1B inflam inh	TDP1 cell noCPT	D3 antag	DRD3 agonist	ClpP mod	DT40 TDP1 CPT
CSc1ccc(S(=O)(=O)N2c3ccccc3CC2C)cc1 (stereo unspecified)	28	21µM*	-22	-3	-4%	?
Cc1ccc(C)c(CSc2nc3[nH]ncc3c(=O)[nH]2)c1	-7	1µM*	0	-6	/	2.6µM*
O=C(OCC(=O)N1CCOCC1)c1cc(=O)[nH]c2ccccc12	4	-7%	2	1	-21%	-5%
c1cncc(OC2CCN(Cc3ccc4c(c3)CN(Cc3ccc5c(c3)CCO5)CCO4)CC2)c1	/	18µM*	/	/	/	-9%[9.04 µM]
Cc1ccc(-n2nnc3c(=O)n(CC(N)=O)cnc32)cc1	27	28%	-8	3	/	2%
COc1cc(/C=C/C(C)=O)cc(OC)c1OC	?	?	-14	1	-1%	-30%
CCCOc1ccccc1C(=O)N1CCCCC1CCN1CCCCC1 (stereo unspecified)	/	-5%	/	49*	-1%	-5%
O=C(OCCC12CC3CC(CC(C3)C1)C2)c1ccc(NCc2cc(O)ccc2O)cc1	-121*	2.1µM*	-22	-2	-7%	1.8µM*
CC1CCc2nc3ncn(Cc4ccccc4C#N)c(=O)c3cc2C1 (stereo unspecified)	/	?	/	5	-4%	?
COc1cc(SC)ccc1C(=O)N1CCN(c2ccccc2OC)CC1	30	4.6µM*	-6	-4	/	21µM*
C/C(=N\NC(=O)c1cccc2ccccc12)c1cccnc1	32	8%	4	5	0%	-2%
CCn1nc(C)c2c(-c3ccccc3)cc(=O)n(C(C)C(=O)NCc3ccc(C)cc3)c21 (stereo unspecified)	/	?	/	-18	4%	18µM*
